The whole screen tested about 39,000 compounds, of which about 1,500 (3.8%) were called active. The full list was thinned out, with actives kept by preference.
Test system: HSkMC (human skeletal muscle cells)
Assay: cytotoxicity call (relative viability < 0.9)
Conditions: 10 µM

SMILES | cytotoxicity call
C[C@@H]1CCCCO[C@@H](CN(C)C(=O)CCC(F)(F)F)[C@@H](C)CN([C@@H](C)CO)C(=O)c2cc(NC(=O)Nc3ccccc3)ccc2O1 | inactive
COc1cccc(S(=O)(=O)Nc2ccc3c(c2)[C@@H]2C[C@H](CC(=O)N4CCCCC4)O[C@H](CO)[C@@H]2O3)c1 | inactive
Cc1ccccc1S(=O)(=O)N1C[C@H](O)COC[C@@H]2O[C@@H](CC(=O)N3CCN(C)CC3)CC[C@H]21 | inactive
C=CCOC(=O)[C@@H]1[C@@H]2C=C[C@@]3(O2)[C@@H]1C(=O)N(CCCCCCO)[C@H]3C(=O)N(CC=C)Cc1ccccc1 | active
COc1ccc(CN(C)C[C@@H]2OCCCC[C@H](C)Oc3ccc(NC(=O)Nc4cccc5ccccc45)cc3C(=O)N([C@H](C)CO)C[C@@H]2C)cc1 | inactive
COc1ccc(S(=O)(=O)Nc2ccc3c(c2)CC(=O)N([C@H](C)CO)C[C@@H](C)[C@@H](CN(C)C)O3)cc1 | inactive
O=C(C1=C[C@H](c2coc3ccccc3c2=O)C[C@H](OCCCCO)O1)N1CCN(Cc2ccc3c(c2)OCO3)CC1 | inactive
Cc1ccc(S(=O)(=O)N(C)C[C@H]2OCCCC[C@@H](C)Oc3ccc(NC(=O)CCC(F)(F)F)cc3C(=O)N([C@H](C)CO)C[C@H]2C)cc1 | inactive
C[C@@H]1CN([C@H](C)CO)C(=O)Cc2cc(NC(=O)Nc3ccc(F)cc3)ccc2O[C@@H]1CN(C)Cc1ccc(Cl)c(Cl)c1 | active
Nc1ncnc2c1ncn2[C@H]1O[C@@H](CO)[C@H](O)[C@@H]1O | inactive
C[C@H](CO)N1C[C@H](C)[C@@H](CN(C)S(=O)(=O)c2ccccc2)Oc2ccc(NS(=O)(=O)c3ccc(F)cc3)cc2CC1=O | inactive
C[C@@H]1CN([C@@H](C)CO)C(=O)c2cccc(NC(=O)c3ccc(-c4nccs4)cc3)c2O[C@@H]1CN(C)Cc1ccc(C(F)(F)F)cc1 | inactive
Cc1noc(C)c1S(=O)(=O)N(C)C[C@H]1Oc2ccc(NC(=O)Cn3cnnn3)cc2C(=O)N([C@H](C)CO)C[C@H]1C | active
Nc1cnc2ncc(N)cc2c1 | inactive
C[C@@H]1CN([C@@H](C)CO)C(=O)c2cccc(NC(=O)Nc3ccccc3)c2O[C@H]1CN(C)Cc1ccc(C(F)(F)F)cc1 | inactive
COc1ccc(S(=O)(=O)N(C)C[C@@H]2OCCCC[C@H](C)Oc3ccc(NS(=O)(=O)c4cn(C)cn4)cc3C(=O)N([C@H](C)CO)C[C@@H]2C)cc1 | inactive
COc1ccc(NC(=O)Nc2ccc3c(c2)C(=O)N([C@@H](C)CO)C[C@H](C)[C@H](CN(C)Cc2ccncc2)OCCCC[C@@H](C)O3)cc1 | inactive
CN(C)CCN1C[C@H]2OCCN(Cc3cnn(C)c3)[C@H]2C1 | inactive
COc1ccc(COC[C@]23NC(=S)N(C(=O)c4ccccc4)[C@H](c4ccccc4O2)[C@H]3CO[Si](C)(C)C(C)(C)C)cc1 | inactive

Reference: the antibiotic and cytotoxicity screens of Wong et al. (2023)
